Data taken from PubChem BioAssay (Tox21).
Records with an inconclusive call do not appear. The source made the active and inactive calls. Unless noted, calls follow the shape of the full dose curve.

Columns and labels:
[1] = Nuclear factor erythroid 2-related factor 2/antioxidant responsive element (Nrf2/ARE) small molecule agonists: qHTS cell viability counter screen in human keratinocytes (AID 1919968; active = well fitted curve in the direction sought with a large enough effect in the repeat runs; an effect the other way counts as inactive or inconclusive; also: nearly all actives have a fitted effect of over 55% in size)
In short: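 KeratinoSens cells (HaCaT keratinocytes stably carrying an ARE-luciferase reporter) were seeded at 1,500 cells/well and rested 5 h at 37 C/5% CO2. They were then exposed to compounds in DMSO for 23 h. Viability was read by CellTiter-Fluor fluorescence after 1 h.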

[2] = Nuclear factor erythroid 2-related factor 2/antioxidant responsive element (Nrf2/ARE) small molecule agonists: luciferase reporter gene qHTS assay in human keratinocytes (AID 1919969); also: nearly all actives have a fitted effect of over 35% in size
[3] = biological target: Gonadotropin-releasing hormone receptor (Homo sapiens) (UniProt P30968); assay: Human gonadotropin-releasing hormone receptor (GnRHR) small molecule agonists, calcium flux assay in GnRHR-HEK293 cells (AID 1920063); also: nearly all actives have a fitted effect of over 35% in size
Chain of Gonadotropin-releasing hormone receptor (Homo sapiens) (P30968 whole entry, looked up): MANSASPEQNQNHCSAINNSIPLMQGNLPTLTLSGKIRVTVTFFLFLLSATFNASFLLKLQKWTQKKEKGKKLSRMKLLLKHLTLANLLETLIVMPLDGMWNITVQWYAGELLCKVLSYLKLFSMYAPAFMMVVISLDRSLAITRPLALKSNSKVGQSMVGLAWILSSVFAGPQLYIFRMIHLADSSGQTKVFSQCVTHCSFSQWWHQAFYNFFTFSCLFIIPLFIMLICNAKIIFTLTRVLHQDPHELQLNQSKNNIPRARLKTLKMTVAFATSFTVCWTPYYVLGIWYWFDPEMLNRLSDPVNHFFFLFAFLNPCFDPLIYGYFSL
In short: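 HEK293 cells stably expressing human GnRHR were plated 18 h at 37 °C, loaded with calcium dye 1 h at 37 °C, then given compound in agonist mode; fluorescence (Ex/Em 480/540) read kinetically for 3 min at 1 s intervals.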

[4] = biological target: KiSS-1 receptor (Homo sapiens) (UniProt Q969F8); assay: Human kisspeptin (KISS1R) small molecule agonists, calcium flux assay in KISS1R-HEK293 cells (AID 1920064; active = well fitted curve in the direction sought with a large enough effect in the repeat runs; an effect the other way counts as inactive or inconclusive)
Chain of KiSS-1 receptor (Homo sapiens) (Q969F8 whole entry, looked up): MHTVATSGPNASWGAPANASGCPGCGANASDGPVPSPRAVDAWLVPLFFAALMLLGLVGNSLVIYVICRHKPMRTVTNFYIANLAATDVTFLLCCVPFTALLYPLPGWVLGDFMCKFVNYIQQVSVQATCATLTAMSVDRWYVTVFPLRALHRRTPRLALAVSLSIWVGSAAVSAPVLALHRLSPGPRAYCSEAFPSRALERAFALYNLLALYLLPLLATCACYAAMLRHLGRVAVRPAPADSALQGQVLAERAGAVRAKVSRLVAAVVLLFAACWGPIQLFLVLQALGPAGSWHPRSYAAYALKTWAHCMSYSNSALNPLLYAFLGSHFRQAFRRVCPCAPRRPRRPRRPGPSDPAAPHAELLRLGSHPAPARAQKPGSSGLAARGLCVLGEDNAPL
In short: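 HEK293 cells stably expressing human KISS1R were plated 18 h at 37 °C, loaded with calcium dye for 1 h at 37 °C, then given compound by pin tool. Fluorescence (Ex/Em 480/540) was read kinetically for 3 min.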

[5] = G protein-coupled receptor (GPCR) small molecule agonists, calcium flux assay: HEK293 wild type cell line counter screen (AID 1920065)
In short: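 Cells were plated and cultured 18 h at 37 C/5% CO2, then loaded with calcium dye for 1 h at 37 C. Compounds in DMSO were pin-transferred in agonist mode, and fluorescence (Ex/Em 480/540) was read kinetically for 3 min at 1 s intervals.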

[6] = p53 small molecule agonists, cell-based qHTS assay with human liver microsomes: qHTS cell viability counter screen (AID 1963579); also: nearly all actives have a fitted effect of over 45% in size
In short: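 Metabolic activation used human liver microsomes and NADPH, both 0.5 mg/mL final, over 16 hours at 37 C on p53RE-bla cells (4,000/well). Cytotoxicity measured by CellTiter-Glo luminescence, 30 min at room temperature.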

[7] = p53 small molecule agonists, cell-based qHTS assay with rat liver microsomes: qHTS cell viability counter screen (AID 1963580); also: nearly all actives have a fitted effect of over 45% in size
In short: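 In HCT-116 cells carrying a p53 response element-bla reporter, compounds were metabolically activated in situ by rat liver microsomes with NADPH over 16 h. Cell ATP content then served as the cytotoxicity measure.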

[8] = p53 small molecule agonists, cell-based qHTS assay: qHTS cell viability counter screen (AID 1963581); also: nearly all actives have a fitted effect of over 45% in size
In short: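 p53RE-bla HCT-116 cells were exposed to compounds for 16 h at 37 C; after the beta-lactamase FRET read in the same wells, CellTiter-Glo was added and luminescence (intracellular ATP) read after 30 min at room temperature.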

[9] = biological target: 5-hydroxytryptamine receptor 2A (Homo sapiens) (UniProt P28223); assay: 5-hydroxytryptamine receptor 2A (HTR2A) small molecule agonists, cell-based qHTS assay (AID 1963587); also: nearly all actives have a fitted effect of over 30% in size
Chain of 5-hydroxytryptamine receptor 2A (Homo sapiens) (P28223 whole entry, looked up): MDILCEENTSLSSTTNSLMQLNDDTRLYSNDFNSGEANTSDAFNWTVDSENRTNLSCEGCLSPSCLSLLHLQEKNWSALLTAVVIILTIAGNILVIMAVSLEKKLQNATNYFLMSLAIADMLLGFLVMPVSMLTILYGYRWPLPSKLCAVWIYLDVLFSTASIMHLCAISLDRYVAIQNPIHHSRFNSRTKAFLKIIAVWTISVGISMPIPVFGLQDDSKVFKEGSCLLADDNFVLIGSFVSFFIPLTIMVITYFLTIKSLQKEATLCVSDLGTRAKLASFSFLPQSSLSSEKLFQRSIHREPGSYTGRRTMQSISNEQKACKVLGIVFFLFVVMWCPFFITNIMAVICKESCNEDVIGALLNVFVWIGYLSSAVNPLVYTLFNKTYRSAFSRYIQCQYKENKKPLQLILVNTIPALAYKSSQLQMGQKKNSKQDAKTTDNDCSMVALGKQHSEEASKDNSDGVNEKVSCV
In short: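 HTR2A-CHO cells, plated 18 h at 37 C/5% CO2, dye-loaded 1 h at 37 C; compounds in DMSO added by pin tool (agonist mode). Intracellular calcium flux read as kinetic fluorescence on FDSS over 2 min at 1 s intervals.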

[10] = biological target: Muscarinic acetylcholine receptor M1 (Homo sapiens) (UniProt P11229); assay: Cholinergic receptor muscarinic 1 (CHRM1) small molecule agonists, cell-based qHTS assay (AID 1963589); also: nearly all actives have a fitted effect of over 35% in size
Chain of Muscarinic acetylcholine receptor M1 (Homo sapiens) (P11229 whole entry, looked up): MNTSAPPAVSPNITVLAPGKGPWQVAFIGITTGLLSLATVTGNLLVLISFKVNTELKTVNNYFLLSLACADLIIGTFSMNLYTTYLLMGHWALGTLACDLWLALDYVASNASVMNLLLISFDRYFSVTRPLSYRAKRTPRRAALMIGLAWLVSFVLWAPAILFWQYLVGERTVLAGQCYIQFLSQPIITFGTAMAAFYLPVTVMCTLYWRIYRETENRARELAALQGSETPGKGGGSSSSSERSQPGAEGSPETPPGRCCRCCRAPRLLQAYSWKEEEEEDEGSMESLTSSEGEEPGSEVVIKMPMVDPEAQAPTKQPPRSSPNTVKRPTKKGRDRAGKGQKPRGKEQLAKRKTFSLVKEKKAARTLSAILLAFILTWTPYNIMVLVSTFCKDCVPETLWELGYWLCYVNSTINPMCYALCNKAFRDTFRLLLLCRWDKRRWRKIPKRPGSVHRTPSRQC
In short: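 CHO cells stably expressing human CHRM1, seeded 18 h at 37 C/5% CO2, dye-loaded 1 h at 37 C, then given compound in agonist mode; intracellular calcium fluorescence read kinetically at 1 s intervals. Fifteen concentrations, three independent runs.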

[11] = cAMP Responsive Elements (CRE) small molecule agonists, cell-based qHTS assay (AID 1963590)
In short: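 CRE-bla HEK 293T cells in DMEM with 10% dialyzed FBS, NEAA, pyruvate and 25 mM HEPES were plated 18 h at 37 C/5% CO2, then exposed to compounds in DMSO for 3 h before LiveBLAzer B/G FRET substrate addition.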

[12] = cAMP Responsive Elements (CRE) small molecule antagonists, cell-based qHTS assay (AID 1963591; active = well fitted inhibition curve with a large enough effect in the signal ratio in the repeat runs, not every such curve was filed as active; the % refers to the signal ratio)
In short: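 CRE-bla HEK293T cells were plated 18 h at 37 °C/5% CO2, pinned with compound in DMSO, then stimulated with NKH477 at 0.25 uM final for 3 h. LiveBLAzer B/G FRET substrate was added and plates incubated 2 h at room temperature.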

[13] = biological target: Beta-2 adrenergic receptor (Homo sapiens) (UniProt P07550); assay: Adrenergic beta2 receptor (ADRB2) small molecule antagonists, cell-based qHTS assay (AID 1963592); also: series mostly up to about 92 µM; nearly all actives have a fitted effect of over 50% in size
Chain of Beta-2 adrenergic receptor (Homo sapiens) (P07550 whole entry, looked up): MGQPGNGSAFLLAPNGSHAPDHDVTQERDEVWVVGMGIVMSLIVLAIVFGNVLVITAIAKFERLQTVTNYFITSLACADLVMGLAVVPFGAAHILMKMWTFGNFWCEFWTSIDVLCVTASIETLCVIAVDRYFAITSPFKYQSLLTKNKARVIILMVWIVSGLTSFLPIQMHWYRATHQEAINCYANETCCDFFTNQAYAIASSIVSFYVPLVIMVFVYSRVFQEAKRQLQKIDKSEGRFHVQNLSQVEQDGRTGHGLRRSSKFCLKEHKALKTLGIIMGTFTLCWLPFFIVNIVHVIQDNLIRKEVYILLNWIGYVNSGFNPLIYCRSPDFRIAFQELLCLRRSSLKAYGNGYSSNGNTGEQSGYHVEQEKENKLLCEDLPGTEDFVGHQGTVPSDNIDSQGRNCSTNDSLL
In short: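 Cells (CHO, stable ADRB2 overexpression) incubated 18-20hr at 37C; compounds added from DMSO; agonist mix (1nM isoproterenol, 100uM IBMX, 25uM Ro-20-1724) added; 0.5hr RT; d2-cAMP and anti-cAMP-cryptate added; 1hr RT; 665/615 nm read.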

[14] = biological target: Beta-2 adrenergic receptor (Homo sapiens) (UniProt P07550); assay: Adrenergic beta2 receptor (ADRB2) small molecule agonists, cell-based qHTS assay (AID 1963593);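 also: CHO cells stably overexpressing human ADRB2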
In short: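 CHO cells stably over-expressing ADRB2 were plated overnight at 37C, then dosed with compounds plus a stimulation mix containing 100uM IBMX and 25uM Ro-20-1724 for 0.5hr at room temperature. cAMP was measured by HTRF competition, 1hr.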

[15] = biological target: D(2) dopamine receptor (Homo sapiens) (UniProt P14416); assay: Dopamine D2 receptor (DRD2) small molecule agonists, cell-based qHTS assay (AID 1963594); also: nearly all actives have a fitted effect of over 35% in size
Chain of D(2) dopamine receptor (Homo sapiens) (P14416 whole entry, looked up): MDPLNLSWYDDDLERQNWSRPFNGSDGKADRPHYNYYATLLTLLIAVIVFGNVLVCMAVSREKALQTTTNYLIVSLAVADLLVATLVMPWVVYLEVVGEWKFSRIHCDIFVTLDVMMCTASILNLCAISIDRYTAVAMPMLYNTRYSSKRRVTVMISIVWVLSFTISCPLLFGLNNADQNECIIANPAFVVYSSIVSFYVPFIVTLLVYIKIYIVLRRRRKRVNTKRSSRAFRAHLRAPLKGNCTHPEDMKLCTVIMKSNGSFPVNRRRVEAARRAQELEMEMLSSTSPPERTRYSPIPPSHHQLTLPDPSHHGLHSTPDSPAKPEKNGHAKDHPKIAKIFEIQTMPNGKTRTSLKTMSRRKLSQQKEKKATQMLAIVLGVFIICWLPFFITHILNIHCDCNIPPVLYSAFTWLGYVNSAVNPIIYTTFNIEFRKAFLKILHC
In short: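 HEK293 cells stably expressing DRD2 were cultured 24 h at 37 C, then given Ro20-1724 (0.1 mM final) and compounds for 10 min at room temperature. NKH477 (200nM) was then added for 30 min. cAMP was read by HTRF.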

[16] = biological target: D(2) dopamine receptor (Homo sapiens) (UniProt P14416); assay: Dopamine D2 receptor (DRD2) small molecule antagonists, cell-based qHTS assay (AID 1963595; active = well fitted inhibition curve with a large enough effect in the signal ratio in the repeat runs, with a control signal flat; the % refers to the signal ratio)
In short: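 In this cell-based antagonist screen, compounds act for 10 min at room temperature before a 30 min challenge with 12 nM quinpirole and 200 nM NKH477. cAMP is quantified by HTRF competition in DRD2-HEK293 cells containing 0.1 mM Ro20-1724.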

[17] = biological target: Muscarinic acetylcholine receptor M1 (Homo sapiens) (UniProt P11229); assay: Cholinergic receptor muscarinic 1 (CHRM1) small molecule antagonists, cell-based qHTS assay (AID 1963588); also: nearly all actives have a fitted effect of over 40% in size
In short: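 CHRM1-CHO calcium-flux assay, antagonist mode. Cells were seeded 18 h, dye-loaded 1 h at 37 C and given compound for 5 min at RT, then acetylcholine was added at 50nM. FDSS fluorescence was read 3 min; 15 concentrations, three runs.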

Measured: Potency

O=C1OC(=O)c2c(Br)c(Br)c(Br)c(Br)c21
not listed: [17]
inactive: all other assays above

Nc1nc(-c2ccccc2)cs1
not listed: [14] | [16] | [17]
inactive: all other assays above

OCCc1ccncc1
not listed: [16]
inactive: all other assays above

CCCCCC/C=C/C=O
not listed: [11] | [12]
inactive: all other assays above

CC(CN(CCN(CC(C)OCCO)CC(C)OCCO)CC(C)OCCO)OCCO (centres undefined)
not listed: [11]
inactive: all other assays above

CC1CCN(CCCC(=O)c2ccc(F)cc2)CC1
not listed: [16]
inactive: all other assays above

CC(=O)OCC(=O)[C@H]1CC[C@H]2[C@@H]3CCC4=CC(=O)CC[C@]4(C)[C@H]3CC[C@]12C
not listed: [10] | [11] | [12] | [14] | [16] | [17]
inactive: all other assays above

CCCCCCCCCCO[C@@H]1O[C@H](CO)[C@@H](O)[C@H](O)[C@H]1O
not listed: [9] | [11] | [14]
inactive: all other assays above

CO/N=C(/C(=O)N[C@@H]1C(=O)N2C(C(=O)O)=C(Cn3nnc(C)n3)CS[C@H]12)c1csc(N)n1
not listed: [17]
inactive: all other assays above
